In PMC7862700, “An all-to-all approach to the identification of sequence-specific readers for epigenetic DNA modifications on cytosine”:

Assays:
Assay in all cases: DAPPL (digital affinity profiling via proximity ligation, sequencing); 10 mM Tris-HCl pH 7.5, 50 mM NaCl, 1 mM DTT, 4% glycerol, room temperature, 30 min; GST-TFs on glutathione beads, 16-mer random dsDNA library, 0.1% formaldehyde crosslink after washing; high values mean tight binding
Conditions in all cases: protein: recombinant; tags: N-terminal GST; dsDNA, one strand shown
ERF = molecular target: T1, ERF (Homo sapiens, UniProt P50548 1-548)
T1 sequence: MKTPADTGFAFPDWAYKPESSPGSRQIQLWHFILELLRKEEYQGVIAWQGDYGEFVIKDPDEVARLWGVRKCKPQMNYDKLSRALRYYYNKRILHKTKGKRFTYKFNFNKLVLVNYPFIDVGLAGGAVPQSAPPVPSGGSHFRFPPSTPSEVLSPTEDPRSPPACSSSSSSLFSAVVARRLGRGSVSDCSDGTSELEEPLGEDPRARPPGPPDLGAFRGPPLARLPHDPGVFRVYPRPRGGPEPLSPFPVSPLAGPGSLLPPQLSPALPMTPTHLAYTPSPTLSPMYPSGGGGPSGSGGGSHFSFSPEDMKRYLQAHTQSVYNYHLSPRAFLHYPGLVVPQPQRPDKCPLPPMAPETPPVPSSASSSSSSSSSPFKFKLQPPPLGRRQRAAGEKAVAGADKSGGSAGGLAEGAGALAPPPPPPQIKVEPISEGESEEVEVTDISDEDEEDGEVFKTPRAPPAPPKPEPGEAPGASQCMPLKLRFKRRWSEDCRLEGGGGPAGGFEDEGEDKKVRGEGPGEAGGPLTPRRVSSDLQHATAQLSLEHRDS
Summary of the method: (§1)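 Binding signal is given per hexamer as its read frequency for a factor divided by its frequency in the tag-only sample. GST-fused human transcription factors were expressed in yeast, captured on glutathione beads, barcoded with DNA and pooled with that sample, then incubated with 200 nmole of a 16-mer random double-stranded DNA library in Tris/NaCl/DTT/glycerol buffer for 30 min at room temperature. The pools were then washed, crosslinked, proximity-ligated, amplified by PCR and sequenced on an Illumina NextSeq500.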

ETV3L = molecular target: T2, ETV3L (Homo sapiens, UniProt Q6ZN32 1-361)
T2 sequence: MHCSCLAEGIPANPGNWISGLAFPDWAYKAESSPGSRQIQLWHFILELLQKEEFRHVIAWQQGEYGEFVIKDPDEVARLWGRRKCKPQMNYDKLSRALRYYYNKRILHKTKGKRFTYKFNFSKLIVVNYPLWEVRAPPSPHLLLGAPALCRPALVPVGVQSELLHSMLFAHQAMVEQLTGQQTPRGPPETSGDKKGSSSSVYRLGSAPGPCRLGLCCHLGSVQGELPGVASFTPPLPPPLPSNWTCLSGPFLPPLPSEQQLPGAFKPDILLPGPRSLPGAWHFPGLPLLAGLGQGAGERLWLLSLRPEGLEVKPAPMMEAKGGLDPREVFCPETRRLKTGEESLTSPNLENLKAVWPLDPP
Summary of the method: as §1

ETS2 = molecular target: T3, ETS2 (Homo sapiens, UniProt P15036 1-469)
T3 sequence: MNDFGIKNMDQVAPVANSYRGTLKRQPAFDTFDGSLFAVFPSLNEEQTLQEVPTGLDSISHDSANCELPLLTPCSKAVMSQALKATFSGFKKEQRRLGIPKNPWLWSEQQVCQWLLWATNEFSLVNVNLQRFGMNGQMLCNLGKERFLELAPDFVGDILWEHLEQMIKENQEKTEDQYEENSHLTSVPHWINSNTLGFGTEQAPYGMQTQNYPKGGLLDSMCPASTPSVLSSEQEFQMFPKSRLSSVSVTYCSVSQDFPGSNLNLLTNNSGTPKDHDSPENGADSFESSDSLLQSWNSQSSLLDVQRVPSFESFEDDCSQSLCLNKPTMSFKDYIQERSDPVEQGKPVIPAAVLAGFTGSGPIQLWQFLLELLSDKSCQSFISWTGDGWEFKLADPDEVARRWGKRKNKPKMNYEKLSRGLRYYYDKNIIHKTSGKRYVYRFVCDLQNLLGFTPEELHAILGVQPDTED
Summary of the method: as §1

SPDEF = molecular target: T4, SPDEF (Homo sapiens, UniProt O95238 1-335)
T4 sequence: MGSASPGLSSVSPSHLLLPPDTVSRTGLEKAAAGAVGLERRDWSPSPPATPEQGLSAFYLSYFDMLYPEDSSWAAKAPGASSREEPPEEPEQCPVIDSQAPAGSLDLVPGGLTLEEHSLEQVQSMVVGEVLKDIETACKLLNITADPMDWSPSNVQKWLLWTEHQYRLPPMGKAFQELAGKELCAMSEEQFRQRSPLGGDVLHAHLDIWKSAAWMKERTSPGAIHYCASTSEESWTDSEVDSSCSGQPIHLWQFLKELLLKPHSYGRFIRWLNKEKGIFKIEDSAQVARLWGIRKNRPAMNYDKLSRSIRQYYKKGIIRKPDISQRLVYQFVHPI
Summary of the method: as §1

ETV7 = molecular target: T5, ETV7 (Homo sapiens, UniProt Q9Y603 1-341)
T5 sequence: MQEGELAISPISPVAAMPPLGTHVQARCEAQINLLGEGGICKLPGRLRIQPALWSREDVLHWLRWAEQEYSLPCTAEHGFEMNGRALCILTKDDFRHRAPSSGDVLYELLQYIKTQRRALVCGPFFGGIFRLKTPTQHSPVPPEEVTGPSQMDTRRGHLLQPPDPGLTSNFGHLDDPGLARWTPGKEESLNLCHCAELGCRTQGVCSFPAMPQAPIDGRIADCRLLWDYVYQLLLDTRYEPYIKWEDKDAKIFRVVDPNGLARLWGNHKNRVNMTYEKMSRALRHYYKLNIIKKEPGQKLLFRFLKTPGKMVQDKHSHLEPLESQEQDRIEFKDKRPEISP
Summary of the method: as §1

ELF5 = molecular target: T6, ELF5 (Homo sapiens, UniProt Q9UKW6-2 1-255)
T6 sequence: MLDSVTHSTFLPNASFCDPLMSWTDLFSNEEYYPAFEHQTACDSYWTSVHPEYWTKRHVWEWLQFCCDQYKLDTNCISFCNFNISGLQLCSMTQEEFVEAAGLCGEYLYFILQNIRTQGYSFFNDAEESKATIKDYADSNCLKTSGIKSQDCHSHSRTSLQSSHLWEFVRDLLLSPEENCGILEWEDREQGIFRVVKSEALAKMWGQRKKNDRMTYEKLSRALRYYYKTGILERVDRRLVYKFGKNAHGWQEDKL
Summary of the method: as §1

ETV3 = molecular target: T7, ETV3 (Homo sapiens, UniProt P41162-2 1-143)
T7 sequence: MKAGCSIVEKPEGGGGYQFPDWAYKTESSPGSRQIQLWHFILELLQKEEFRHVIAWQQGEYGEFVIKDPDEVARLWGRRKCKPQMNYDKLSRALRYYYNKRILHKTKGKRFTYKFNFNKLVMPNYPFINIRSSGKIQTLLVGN
Summary of the method: as §1

ETV6 = ETV6 (Homo sapiens, UniProt P41212 1-452)
Sequence of ETV6 (P41212 whole entry): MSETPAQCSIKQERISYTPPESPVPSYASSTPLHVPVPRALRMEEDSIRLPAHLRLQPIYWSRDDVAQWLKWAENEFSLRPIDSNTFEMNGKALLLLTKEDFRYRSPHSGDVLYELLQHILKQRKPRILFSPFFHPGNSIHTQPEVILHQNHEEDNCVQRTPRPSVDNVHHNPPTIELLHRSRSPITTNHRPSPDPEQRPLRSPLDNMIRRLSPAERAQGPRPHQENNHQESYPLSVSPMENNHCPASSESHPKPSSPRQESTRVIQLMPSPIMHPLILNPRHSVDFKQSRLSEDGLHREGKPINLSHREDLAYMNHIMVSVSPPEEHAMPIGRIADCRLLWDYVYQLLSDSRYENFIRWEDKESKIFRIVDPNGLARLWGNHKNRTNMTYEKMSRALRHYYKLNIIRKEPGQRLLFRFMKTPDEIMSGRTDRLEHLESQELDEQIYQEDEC
Summary of the method: as §1

GCATTT
binding signal (ERF): 1.31 fold enrichment (6-mer frequency, TF over GST control) | binding signal (ETV3L): 1.35 fold enrichment (6-mer frequency, TF over GST control) | binding signal (ETS2): 1.34 fold enrichment (6-mer frequency, TF over GST control) | binding signal (SPDEF): 1.36 fold enrichment (6-mer frequency, TF over GST control) | binding signal (ETV7): 1.31 fold enrichment (6-mer frequency, TF over GST control) | binding signal (ELF5): 1.4 fold enrichment (6-mer frequency, TF over GST control) | binding signal (ETV3): 1.36 fold enrichment (6-mer frequency, TF over GST control) | binding signal (ETV6): 1.39 fold enrichment (6-mer frequency, TF over GST control)

CCTACT
binding signal (ERF): 1.7 fold enrichment (6-mer frequency, TF over GST control) | binding signal (ETV3L): 1.53 fold enrichment (6-mer frequency, TF over GST control) | binding signal (ETS2): 1.7 fold enrichment (6-mer frequency, TF over GST control) | binding signal (SPDEF): 1.49 fold enrichment (6-mer frequency, TF over GST control) | binding signal (ETV7): 1.35 fold enrichment (6-mer frequency, TF over GST control) | binding signal (ELF5): 1.82 fold enrichment (6-mer frequency, TF over GST control) | binding signal (ETV3): 1.77 fold enrichment (6-mer frequency, TF over GST control) | binding signal (ETV6): 1.73 fold enrichment (6-mer frequency, TF over GST control)

TAGTGG
binding signal (ERF): 1.18 fold enrichment (6-mer frequency, TF over GST control) | binding signal (ETV3L): 1.15 fold enrichment (6-mer frequency, TF over GST control) | binding signal (ETS2): 1.28 fold enrichment (6-mer frequency, TF over GST control) | binding signal (SPDEF): 1.1 fold enrichment (6-mer frequency, TF over GST control) | binding signal (ETV7): 1.17 fold enrichment (6-mer frequency, TF over GST control) | binding signal (ELF5): 1.12 fold enrichment (6-mer frequency, TF over GST control) | binding signal (ETV3): 1.1 fold enrichment (6-mer frequency, TF over GST control) | binding signal (ETV6): 1.16 fold enrichment (6-mer frequency, TF over GST control)

ACTTCA
binding signal (ERF): 1.33 fold enrichment (6-mer frequency, TF over GST control) | binding signal (ETV3L): 1.4 fold enrichment (6-mer frequency, TF over GST control) | binding signal (ETS2): 1.42 fold enrichment (6-mer frequency, TF over GST control) | binding signal (SPDEF): 1.37 fold enrichment (6-mer frequency, TF over GST control) | binding signal (ETV7): 1.54 fold enrichment (6-mer frequency, TF over GST control) | binding signal (ELF5): 1.4 fold enrichment (6-mer frequency, TF over GST control) | binding signal (ETV3): 1.29 fold enrichment (6-mer frequency, TF over GST control) | binding signal (ETV6): 1.35 fold enrichment (6-mer frequency, TF over GST control)

CCTATG
binding signal (ERF): 1.11 fold enrichment (6-mer frequency, TF over GST control) | binding signal (ETV3L): 1.21 fold enrichment (6-mer frequency, TF over GST control) | binding signal (ETS2): 1.19 fold enrichment (6-mer frequency, TF over GST control) | binding signal (SPDEF): 1.25 fold enrichment (6-mer frequency, TF over GST control) | binding signal (ETV7): 1.27 fold enrichment (6-mer frequency, TF over GST control) | binding signal (ELF5): 1.16 fold enrichment (6-mer frequency, TF over GST control) | binding signal (ETV3): 1.29 fold enrichment (6-mer frequency, TF over GST control) | binding signal (ETV6): 1.17 fold enrichment (6-mer frequency, TF over GST control)

TATGAC
binding signal (ERF): 1.39 fold enrichment (6-mer frequency, TF over GST control) | binding signal (ETV3L): 1.36 fold enrichment (6-mer frequency, TF over GST control) | binding signal (ETS2): 1.31 fold enrichment (6-mer frequency, TF over GST control) | binding signal (SPDEF): 1.33 fold enrichment (6-mer frequency, TF over GST control) | binding signal (ETV7): 1.29 fold enrichment (6-mer frequency, TF over GST control) | binding signal (ELF5): 1.29 fold enrichment (6-mer frequency, TF over GST control) | binding signal (ETV3): 1.2 fold enrichment (6-mer frequency, TF over GST control) | binding signal (ETV6): 1.25 fold enrichment (6-mer frequency, TF over GST control)

TATCTT
binding signal (ERF): 1.32 fold enrichment (6-mer frequency, TF over GST control) | binding signal (ETV3L): 1.41 fold enrichment (6-mer frequency, TF over GST control) | binding signal (ETS2): 1.29 fold enrichment (6-mer frequency, TF over GST control) | binding signal (SPDEF): 1.32 fold enrichment (6-mer frequency, TF over GST control) | binding signal (ETV7): 1.22 fold enrichment (6-mer frequency, TF over GST control) | binding signal (ELF5): 1.4 fold enrichment (6-mer frequency, TF over GST control) | binding signal (ETV3): 1.25 fold enrichment (6-mer frequency, TF over GST control) | binding signal (ETV6): 1.18 fold enrichment (6-mer frequency, TF over GST control)

CTAAGT
binding signal (ERF): 1.13 fold enrichment (6-mer frequency, TF over GST control) | binding signal (ETV3L): 1.33 fold enrichment (6-mer frequency, TF over GST control) | binding signal (ETS2): 1.23 fold enrichment (6-mer frequency, TF over GST control) | binding signal (SPDEF): 1.3 fold enrichment (6-mer frequency, TF over GST control) | binding signal (ETV7): 1.29 fold enrichment (6-mer frequency, TF over GST control) | binding signal (ELF5): 1.17 fold enrichment (6-mer frequency, TF over GST control) | binding signal (ETV3): 1.21 fold enrichment (6-mer frequency, TF over GST control) | binding signal (ETV6): 1.27 fold enrichment (6-mer frequency, TF over GST control)

TTAAAG
binding signal (ERF): 1.25 fold enrichment (6-mer frequency, TF over GST control) | binding signal (ETV3L): 1.2 fold enrichment (6-mer frequency, TF over GST control) | binding signal (ETS2): 1.19 fold enrichment (6-mer frequency, TF over GST control) | binding signal (SPDEF): 1.12 fold enrichment (6-mer frequency, TF over GST control) | binding signal (ETV7): 1.21 fold enrichment (6-mer frequency, TF over GST control) | binding signal (ELF5): 1.13 fold enrichment (6-mer frequency, TF over GST control) | binding signal (ETV3): 1.21 fold enrichment (6-mer frequency, TF over GST control) | binding signal (ETV6): 1.19 fold enrichment (6-mer frequency, TF over GST control)
